{
  "source": "ChEMBL document CHEMBL1201862",
  "about": "“PubChem BioAssay data set” (2004)",
  "note": "In all, about 390,000 compounds went through this assay and about 4,000 (1%) were called active. About 7% were inconclusive and are not listed. The calls are words filed in the database; no cut-off is given here. Many of the other results were omitted from the sample, so actives are more common in it than they were.",
  "data": [
    {"target": "T1, DNA polymerase iota (Homo sapiens) (UniProt Q9UNA4)", "T1 sequence (whole entry)": "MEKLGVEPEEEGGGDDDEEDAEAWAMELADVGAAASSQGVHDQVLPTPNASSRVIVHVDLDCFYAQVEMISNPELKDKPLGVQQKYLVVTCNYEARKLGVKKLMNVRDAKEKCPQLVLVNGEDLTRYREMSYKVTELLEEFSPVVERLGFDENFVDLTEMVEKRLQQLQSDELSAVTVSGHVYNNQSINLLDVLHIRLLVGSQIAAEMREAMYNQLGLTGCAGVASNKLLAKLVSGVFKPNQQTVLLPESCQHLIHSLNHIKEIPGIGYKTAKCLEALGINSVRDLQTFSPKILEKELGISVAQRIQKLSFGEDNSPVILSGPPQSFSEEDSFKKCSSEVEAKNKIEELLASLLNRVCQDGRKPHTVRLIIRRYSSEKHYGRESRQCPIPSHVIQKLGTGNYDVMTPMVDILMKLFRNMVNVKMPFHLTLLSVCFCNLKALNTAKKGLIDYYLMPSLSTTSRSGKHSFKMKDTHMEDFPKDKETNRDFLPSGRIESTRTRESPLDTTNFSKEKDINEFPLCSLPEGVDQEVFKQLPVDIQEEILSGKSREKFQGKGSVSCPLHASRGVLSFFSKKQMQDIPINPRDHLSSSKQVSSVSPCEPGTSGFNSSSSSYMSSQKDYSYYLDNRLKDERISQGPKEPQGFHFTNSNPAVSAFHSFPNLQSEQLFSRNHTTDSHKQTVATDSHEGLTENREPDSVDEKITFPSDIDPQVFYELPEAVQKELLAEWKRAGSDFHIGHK", "experiment": "qHTS for Inhibitors of Polymerase Iota. [Related pubchem assays (depositor defined):AID588623]", "assay_type": "functional", "values": [
      {"smiles": "COc1ccc(OC)c(/C=C/c2cccc3c2N(CCCCI)C=S3/C=C/c2cc(OC)ccc2OC)c1", "note": "(configuration not stated)", "Potency": "70.8 µM (active)"},
      {"smiles": "Cl.NC(CCC(=O)O)C(=O)O", "note": "(configuration not stated)", "Potency": "inactive"}
    ]}
  ]
}
